Screening results deposited in PubChem BioAssay by National Center for Advancing Translational Sciences (NCATS).
ALOX15B inhib: inhibitors of human 15-lipoxygenase 2 (ALOX15B) | O15296 | purified 15hLO-2, xylenol orange hydroperoxide absorbance | Potency, µM (top dose mostly 57.1 µM), actives largely listed as inhibitors | 110,000 tested, 0.56% active; also: nearly all actives have a fitted effect of over 60% in size
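Screening format was qHTS against 50 nM purified 15hLO-2 in Hepes pH 7.5 with detergent. Activity follows hydroperoxide formation from 45 uM arachidonic acid, measured as 573:405 nm absorbance ratio of the ferric-xylenol orange complex.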
PNC assembly inh: inhibitors of perinucleolar compartment assembly; PC3M PTB-GFP, PNC prevalence imaging, 16 h; hits give low values; activity change (PNC), negative = inhibition, % at 10 µM; 140,000 tested, 3.1% active; AID 2417;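 active = readout at or below -70, meaning at least 70% loss of cells showing the perinucleolar compartment, a nuclear body marking cancer cells; inconclusive = readout between -30 and a set limit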
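Read-out is percentage of cells bearing a perinucleolar compartment, from automated 20x imaging of fixed, Hoechst-stained PC3M PTB-GFP cells. Cells were seeded 4 h, then exposed 16 h to compound (23 nl of library stock) in duplicate plates.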
ALOX12 inhib: inhibitors of human 12-lipoxygenase (ALOX12) | P18054 | purified 12-hLO, xylenol orange hydroperoxide absorbance | Potency, µM (titrated, usually from 57.1 µM), hits mostly inhibitors | 150,000 tested, 0.12% active | AID 1452; also: nearly all actives have a fitted effect of over 55% in size
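Hydroperoxide output read as Fe(III)-xylenol orange absorbance, 573-to-405 nm ratio, after 30 min reaction with 40 uM arachidonic acid. Enzyme: 150 nM purified human 12hLO, 15 min compound preincubation; 25 mM Hepes pH 7.0, room temperature.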
IMPase Li cell: IMPase inhibition in cells with lithium potentiation. CHO-M1 cells, IP1 TR-FRET (IP-One), carbachol + lithium. Potency, µM (top dose mostly 59.4 µM), actives largely listed as inhibitors. 210,000 tested, 0.35% active;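 also: IP1 builds up when IMPase is blocked and the TR-FRET signal falls; nearly all actives have a fitted effect of over 50% in size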
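CHO cells stably expressing M1 receptor (2000/well, cultured 16–30 h) treated 30 min at 37C with compound plus low lithium. Cytosolic IP1 by TR-FRET (665/620 ratio and 620 channel) after 10 min lysis; AC50 by Hill fit.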
HPGD inh: HPGD (human) dehydrogenase inhibition | P15428 | purified HPGD, NADH fluorescence kinetic, PGE2 substrate | Potency, µM, most hits filed as inhibitors | 150,000 tested, 4.3% active | AID 894; active = well fitted inhibition curve with a large enough effect, not every such curve was filed as active; inconclusive = small, poorly fitted or top-dose-only effect, or another doubt; inactive = no such curve, though single readings can be large or run the other way
Target sequence (P15428 whole entry, looked up): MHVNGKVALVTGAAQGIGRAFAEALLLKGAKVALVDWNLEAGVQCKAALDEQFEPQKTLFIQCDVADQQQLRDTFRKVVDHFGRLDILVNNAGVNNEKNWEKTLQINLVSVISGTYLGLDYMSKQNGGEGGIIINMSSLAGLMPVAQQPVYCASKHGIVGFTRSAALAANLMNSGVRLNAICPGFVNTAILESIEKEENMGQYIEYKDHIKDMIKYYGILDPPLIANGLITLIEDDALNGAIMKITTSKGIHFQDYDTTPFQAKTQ
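NADH formation kinetics: reaction with 30 uM PGE2 and 1 mM NAD+ (final), 20 nM enzyme, Tris-HCl pH 8 with Tween 20, after 15 min compound preincubation at room temperature. Fluorescence change, last versus first of five reads.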
IMPase inh: membrane-permeable compound that blocks inositol monophosphatase. 120,000 tested, under 10 active. AID 901. inhibition (IP1 accumulation), % at 46.1 µM. CHO-M1 cells, IP1 accumulation, HTRF TR-FRET ratio; active = well fitted curve in the direction sought with a large enough effect in the signal ratio, not every such curve was filed as active; inconclusive = small, poorly fitted or top-dose-only effect, or a change in a side signal; inactive = no such curve, though single readings can be large or run the other way; the % refers to the signal ratio;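 also: cells stimulated with carbachol in lithium chloride buffer; higher means more IMPase inhibition seen as more IP1 and lower FRET ratio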
Target sequence (P97697 whole entry, looked up): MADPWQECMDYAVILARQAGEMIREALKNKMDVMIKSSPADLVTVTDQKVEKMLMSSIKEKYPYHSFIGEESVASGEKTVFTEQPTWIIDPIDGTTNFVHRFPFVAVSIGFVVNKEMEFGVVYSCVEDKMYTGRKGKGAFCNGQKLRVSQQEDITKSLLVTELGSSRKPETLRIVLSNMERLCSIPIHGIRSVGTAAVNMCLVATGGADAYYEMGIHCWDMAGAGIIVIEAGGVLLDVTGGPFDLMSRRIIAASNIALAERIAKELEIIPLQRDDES
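CHO-M1, 2000 cells/well, cultured 16–30 h; cpd up to 46 uM; carbachol (50 uM solution, stimulation buffer w/ 50 mM LiCl, pH 7.4), 30 min 37C; IP-One TR-FRET, 10 min RT; Ex 320/Em 665, 620; Hill-fit AC50.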
Numbers stand for hits; [ ] = remark or other dose. Sampled rows, rich in hits. Any-hit rate of the full collection: about 5.4%. Unless noted, calls follow the shape of the dose curve; as a rule, active = well fitted curve in the direction sought with a large enough effect; inconclusive = small, poorly fitted or top-dose-only effect, or another doubt; inactive = no such curve, though single readings can be large; an effect the other way counts as inactive or inconclusive.

How did N=c1c(C(=O)NCC2CCCO2)cc2c(=O)n3ccccc3nc2n1CCCO (stereo not given) do in these assays?
IMPase inh: inactive

How did O=C(Nc1nc(-c2cccs2)c(C(=O)C(F)(F)F)s1)c1ccco1 do in these assays?
IMPase Li cell: 10µM

Results for OC[C@@H]1[C@@H](c2ccc(Cl)cc2)C(c2ccccc2)=NN1c1ccccc1 ?
ALOX15B inhib: inconclusive; ALOX12 inhib: inactive[0.00818 µM]; IMPase Li cell: 22.4µM; HPGD inh: inconclusive

What do the screens show for `O=C(O)CCC(=O)NCCc1cccc(Cl)c1`?
IMPase Li cell: inactive

How did C=CCn1c(N2CCCC2)nc2c1c(=O)[nH]c(=O)n2C do in these assays?
ALOX15B inhib: inactive; PNC assembly inh: inactive; ALOX12 inhib: inactive; IMPase Li cell: inactive; HPGD inh: inactive; IMPase inh: inactive

Results for CCOc1ccccc1C(=O)Nc1ccc(S(=O)(=O)Nc2onc(C)c2C)cc1 ?
IMPase inh: inactive

Results for Cc1ccccc1NN1C(=O)C=CC1=O ?
ALOX15B inhib: inactive[11.4 µM]; PNC assembly inh: inconclusive; ALOX12 inhib: inactive; IMPase Li cell: inactive; HPGD inh: inactive; IMPase inh: inactive[1.84 µM]

Results for O=C(C/C(=N/O)c1ccccc1O)C(F)F ?
ALOX15B inhib: inactive; PNC assembly inh: inactive; ALOX12 inhib: inactive; IMPase Li cell: inactive; HPGD inh: 16µM; IMPase inh: inactive

Results for C=CC1=C2C=C(C3CC3)N(C3CCCCC3)C=C2C(=O)C(C)(OC(=O)c2ccco2)C1=O (stereo not given) ?
ALOX12 inhib: inactive[11.4 µM]; IMPase Li cell: inactive; HPGD inh: inactive

What do the screens show for `Cc1ccc(O)c(-c2cc(C(F)(F)C(F)F)[nH]n2)c1`?
ALOX15B inhib: inactive; PNC assembly inh: inactive; ALOX12 inhib: inactive; IMPase Li cell: inactive; HPGD inh: 16µM; IMPase inh: inactive

What do the screens show for `CN(C)c1ccc(/C=C(/C#N)C(=O)NCc2ccccc2)o1`?
PNC assembly inh: -83; ALOX12 inhib: inactive; IMPase Li cell: inactive; HPGD inh: inactive

What do the screens show for `COc1cc([N+](=O)[O-])cc2cc(C(=O)N3CCN=C3c3ccccc3)c(=O)oc12`?
IMPase Li cell: inactive

What do the screens show for `c1ccc(-c2nnc(CSc3nc4ccccc4[nH]3)o2)cc1`?
ALOX15B inhib: inactive; PNC assembly inh: inconclusive; ALOX12 inhib: inactive; IMPase Li cell: inactive; HPGD inh: 28µM; IMPase inh: inactive

What do the screens show for `COCCNc1nc(-c2ccc(C(=O)N(C)C)cc2)nc2ccccc12`?
ALOX15B inhib: inactive; IMPase Li cell: inactive

What do the screens show for `CC1Cc2ccccc2N1C(=O)COC(=O)c1ccc(Br)o1` (stereo not given)?
IMPase Li cell: inactive

How did O=C(CNS(=O)(=O)c1cccc2nsnc12)NC1CCCCC1 do in these assays?
ALOX15B inhib: inactive; PNC assembly inh: -111; ALOX12 inhib: inactive; IMPase Li cell: inactive; HPGD inh: inactive; IMPase inh: inactive

How did COc1ccc2oc(-c3ccccc3)c(OC)c(=O)c2c1 do in these assays?
ALOX15B inhib: inactive; ALOX12 inhib: inactive; IMPase Li cell: inactive; HPGD inh: inconclusive; IMPase inh: inactive

Results for Cc1cccc([C@@H]2CN(C)CCc3c2cc(O)c(O)c3Cl)c1 ?
ALOX15B inhib: inactive; ALOX12 inhib: inactive; IMPase Li cell: inactive; HPGD inh: inactive; IMPase inh: inactive

What do the screens show for `CN(C)CC(CN(C)C)c1ccccn1`?
ALOX15B inhib: inactive[11.4 µM]; ALOX12 inhib: inactive[11.4 µM]; IMPase Li cell: inactive; HPGD inh: inactive

What do the screens show for `CCCn1c(C)nc2c(NCCCN3CCCCC3C)nc(C)nc21` (stereo not given)?
ALOX15B inhib: inactive; ALOX12 inhib: inactive; IMPase Li cell: inactive; HPGD inh: inactive

How did O=C(CN1CCOCC1)Nc1ccc(S(=O)(=O)NC2CCCCC2)cc1 do in these assays?
ALOX15B inhib: inactive; PNC assembly inh: inconclusive; ALOX12 inhib: inactive; IMPase Li cell: inactive; HPGD inh: inconclusive; IMPase inh: inactive
